Here are results for 27 compounds from PubChem BioAssay (NCI).

Common to all, as to assay: NCI-60 one-dose screen, 48 h (100 = growth as untreated, 0 = no growth, -100 = all killed)
What all share (conditions): 10 µM unless noted

Experiment [1] has as its system DU-145 prostate.
For experiment [2], the system named is K-562 leukemia.
The test system of experiment [3] is MALME-3M melanoma.
Experiment [4] has as its system MDA-MB-231 breast.
In experiment [5] the test system is RXF 393 renal.
The test system of experiment [6] is SF-268 CNS.
In experiment [7] the test system is SF-295 CNS.
Experiment [8] has as its system SF-539 CNS.
Experiment [9] relates to UACC-257 melanoma.
Experiment [10] relates to M14 melanoma.

About 83,000 compounds went through this panel and 20% of them were active in at least one assay; those are over-represented in the sample as a whole.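 96-well plates, one dose, 48 hours. Percent growth reported; active if below 10.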 Values without a mark were called inactive. Activity calls are given as the source filed them.

Regarding `Nc1nc(N)c(N=Nc2c(Br)cc(S(N)(=O)=O)cc2Br)c(N)n1`, the growth in experiment [1] was 109%; in [2] it was 51.1%; in [3], 111%; in experiment [4] it was 105%; in [5], 107%; in experiment [6], 100%. The growth in [7] is 94.9%; in [8], 112%; in [9], 98.7%; in experiment [10] it was 87.8%.

Turning to `O=C(CC(O)c1ccccc1)Nc1ccccn1` (stereo not given), the growth in experiment [1] was 104%; in [2] it was 84.1%; in experiment [3], 94.2%; in experiment [4], 104%; in experiment [5] it was 131%; in experiment [6] it was 103%. For the same compound, the growth in [7] was 108%; in [8], 97.6%; in experiment [9], 94.9%; in experiment [10], 99.7%.

Regarding `COc1cccc(C2C3=C(COC3=O)N(CCO)c3cc4c(cc32)OCO4)c1` (stereo not given), the growth is 0.613% (active) in [1]; 21% in experiment [2]; 82.4% in [3]; 34.6% in experiment [4]; -14.5% (active) in experiment [5]; 38.3% in experiment [6]. Further, the growth in experiment [7] is -13.8% (active); in [8], -19.1% (active); in experiment [9] it was 35.5%; in [10], -24.2% (active).

For the compound `COc1ccc(-c2csc3c2-n2cccc2C3=O)cc1O`, the growth in experiment [1] is -23.5% (active); in [2], 5.65% (active); in experiment [3], 66.2%; in experiment [4], 13.2%; in experiment [5] it was 31.3%; in experiment [6], 13%. Moreover, the growth in experiment [7] was -31.7% (active); in experiment [8], 15.6%; in [9] it was 43.8%; in experiment [10], -18.5% (active).

Turning to `Cc1ccc(-c2nnc(COc3ccc(-c4nnc(N)s4)cc3)o2)cc1`, the growth is 100% in experiment [1]; 91.1% in experiment [2]; 67.6% in experiment [3]; 87.8% in experiment [4]; 58% in experiment [5]; 79.6% in experiment [6]. The growth in experiment [7] was 7.56% (active); in experiment [8], 109%; in [9], 112%; in experiment [10], 88.1%.

Turning to `COc1ccc(OC)c(C2C(C#N)=C(N)Oc3cc(O)ccc32)c1` (stereo not given), the growth in experiment [1] was 107%; in experiment [2], 83.4%; in [3], 85.9%; in [4], 99%; in experiment [5], 92.1%; in experiment [6], 98.2%. For the same compound, the growth in [7] was 83.3%; in experiment [8] it was 104%; in experiment [9], 99.9%; in experiment [10], 100%.

For the compound `O=C(N/N=C(\CS(=O)(=O)c1ccccc1)c1cc2cc(Br)ccc2oc1=O)c1ccccc1`, the growth in experiment [1] was 105%; in [2] it was 112%; in experiment [3], 111%; in experiment [4], 94.2%; in experiment [5], 126%; in experiment [6], 98%. For the same compound, the growth is 98.6% in experiment [7], 101% in experiment [8], 107% in [9] and 106% in experiment [10].

`O=C(Nc1ccc(Cl)c(Cl)c1)OCn1ncc2ccc([N+](=O)[O-])cc21`: the growth in experiment [1] was 108%; in experiment [2] it was 88%; in experiment [3], 78.5%; in experiment [4] it was 75.7%; in [5], 83.2%; in experiment [6], 82.3%. Moreover, the growth in [7] is 88.4%; in [8] it was 78.1%; in experiment [9], 90.2%; in experiment [10] it was 94.7%.

`COc1cc(/C=C2\C(=O)Nc3ccccc32)cc(OC)c1O`: the growth in experiment [1] is 92.5%; in [2], 7.58% (active); in [3] it was 118%; in experiment [4], 63.1%; in experiment [5] it was 71.3%; in experiment [6], 78.3%. Besides, the growth in [7] is 60.6%; in experiment [8] it was 68.8%; in [9], 62.6%; in [10], 53.6%.

Turning to `Cn1c2c(cc(S(=O)(=O)c3ccccc3)c1=O)CCc1c-2cnn1-c1cccc(Cl)c1`, the growth in experiment [1] was 135%; in [2], 73.3%; in [3] it was 87.4%; in [4], 98.3%; in experiment [5], 93.4%; in experiment [6], 106%. For the same compound, the growth in [7] is 80.3%; in experiment [8], 83.1%; in experiment [9] it was 79.7%; in experiment [10], 98%.

Regarding `Cc1ccccc1-n1nnc(C(=O)Nc2nc(-c3ccccc3)c(-c3ccccc3)s2)c1C`, the growth is 87.6% [50 µM] in experiment [1]; 53.5% [50 µM] in experiment [2]; 80% [50 µM] in experiment [3]; 85.3% [50 µM] in experiment [4]; 69% [50 µM] in experiment [5]; 69.6% [50 µM] in experiment [6]. Besides, the growth in experiment [7] was 80.6% [50 µM]; in experiment [8], 77.1% [50 µM]; in [9] it was 61.5% [50 µM]; in experiment [10] it was 78.7% [50 µM].

As to `Clc1ccccc1Nc1ccc2nnc(-c3ccncc3)n2n1`, the growth was 114% in experiment [1]; 47.6% in [2]; 112% in experiment [3]; 108% in [4]; 96.2% in experiment [5]; 101% in [6]. For the same compound, the growth in experiment [7] was 93.9%; in experiment [8], 92.7%; in experiment [9], 114%; in experiment [10], 112%.

Turning to `N#CC1=C(N)Oc2cc(N)ccc2C1c1ccc(F)cc1` (stereo not given), the growth in experiment [1] was 93.1%; in experiment [2] it was 24.8%; in experiment [3], 71.9%; in experiment [4] it was 83.4%; in experiment [5], 74.9%; in experiment [6], 81.9%. The growth in [7] is 72.2%; in experiment [8] it was 83.6%; in experiment [9] it was 95.6%; in experiment [10], 51.1%.

In the case of `O=c1[nH]c(=S)c2c(n1CCCO)CCC2`, the growth in [1] is 108%; in [2] it was 93.4%; in experiment [3], 92.9%; in [4], 102%; in [5], 113%; in [6], 100%. The growth in [7] is 102%; in [8], 104%; in experiment [9], 96.7%; in experiment [10] it was 97%.

For `O=C1c2ccccc2C(=O)c2c(Nc3ccc(CCO)cc3)ccc(O)c21`, the growth is 60.7% in experiment [1]; 17.2% in experiment [2]; 77.2% in experiment [3]; 56.4% in [4]; 74.6% in [5]; 60.4% in experiment [6]. Moreover, the growth was 50.2% in [7], 84.8% in [8], 101% in [9] and 80.3% in experiment [10].

For `COc1cc(-c2nc(SC(C)C)nc(Nc3ccccc3C)c2C#N)cc(OC)c1OC`, the growth in experiment [1] was 113%; in experiment [2], 98.6%; in experiment [3], 104%; in [4], 102%; in experiment [5], 120%; in [6], 106%. For the same compound, the growth in experiment [7] was 102%; in experiment [8] it was 103%; in [9] it was 113%; in [10], 104%.

For the compound `C[C@H]1C(=O)C23CCC1C[C@@]21O[C@@H]2C(C)(C)C=CC(=O)C23COC1=O`, the growth is 104% in experiment [1]; 104% in experiment [2]; 110% in [3]; 118% in [4]; 108% in experiment [5]; 104% in experiment [6]. Also, the growth in experiment [7] is 110%; in [8] it was 111%; in experiment [9] it was 98.7%; in [10], 102%.

With `O=C(O)c1ccccc1Oc1cc(-c2ccco2)nc(OCCBr)n1`, the growth is 104% in experiment [1]; 100% in [2]; 99.1% in [3]; 105% in [4]; 135% in [5]; 98.7% in [6]. The growth in experiment [7] is 95.1%; in experiment [8], 105%; in experiment [9] it was 97.8%; in [10] it was 104%.

In the case of `COc1ccc(/C=C/C(=O)N2CCC(O)CC2)cc1OC1CCCC1`, the growth is 110% in experiment [1]; 102% in experiment [2]; 109% in [3]; 103% in experiment [4]; 118% in [5]; 101% in experiment [6]. For the same compound, the growth was 101% in [7], 95.8% in experiment [8], 101% in [9] and 107% in experiment [10].

In the case of `COC(=O)c1c2c(c(C)[n+]([O-])c1C)C(=O)C=C(NCc1ccc(F)c(Cl)c1)C2=O`, the growth in experiment [1] is -99% (active); in [2], -7.41% (active); in experiment [3], -98.3% (active); in experiment [4], -25.6% (active); in [5], -41.1% (active); in experiment [6], -9.98% (active). Besides, the growth was -97.5% (active) in experiment [7], -89.7% (active) in [8], -82.8% (active) in experiment [9] and -88.4% (active) in [10].

Take `COc1cc(C(=O)N(C(C)C)C2CCCCC2)cc(OC)c1OC`: the growth in [1] is 112%; in experiment [2], 98.7%; in experiment [3], 99.5%; in experiment [4] it was 127%; in experiment [5], 97.4%; in experiment [6], 98.1%. Moreover, the growth in experiment [7] is 109%; in experiment [8] it was 101%; in experiment [9], 93.7%; in [10], 132%.

Turning to `Cc1ccc(S(=O)(=O)N2CCc3ccc(O)c4c3C2CCc2ccccc2-4)cc1` (stereo not given), the growth in experiment [1] was 106%; in [2], 94.1%; in experiment [3], 97.2%; in experiment [4], 95.2%; in [5], 117%; in [6] it was 97.1%. In addition, the growth in [7] was 104%; in experiment [8] it was 105%; in experiment [9] it was 105%; in experiment [10] it was 98.6%.

In the case of `O=[N+]([O-])c1ccc(C=C2C(Cl)=C(Cl)C(Cl)=C2Cl)cc1`, the growth in experiment [1] is 73%; in experiment [2], 7.31% (active); in experiment [3], 108%; in [4] it was 74.8%; in experiment [5] it was 0.914% (active); in [6], 55.1%. Further, the growth in experiment [7] was 86.3%; in experiment [8] it was 75.8%; in [9], 67.7%; in experiment [10], 36.9%.

As for `O=C1Nc2ccc(Cl)cc2/C1=N/N=C(c1ccccc1)c1ccccc1`, the growth was 103% in experiment [1]; 93.3% in [2]; 87.9% in [3]; 75.6% in experiment [4]; 109% in experiment [5]; 97.8% in experiment [6]. In addition, the growth in experiment [7] was 92.6%; in experiment [8], 97%; in [9], 98.5%; in [10], 102%.

For `Cc1nc2nc(C(F)(F)F)[nH]c2nc1C`, the growth is 115% in experiment [1]; 92.9% in [2]; 117% in experiment [3]; 114% in experiment [4]; 106% in experiment [5]; 102% in [6]. The growth in experiment [7] was 78.6%; in [8], 120%; in experiment [9] it was 100%; in experiment [10], 105%.

As for `CC1SC(c2cccc(Oc3ccccc3)c2)N(CCc2cccs2)C1=O` (stereo not given), the growth was -6.09% (active) in [1]; 9.44% (active) in [2]; -72.7% (active) in [3]; -47.5% (active) in [4]; -90.6% (active) in [5]; -5.54% (active) in experiment [6]. Further, the growth in experiment [7] is -35.6% (active); in experiment [8], -82.3% (active); in experiment [9], -45.1% (active); in experiment [10], -74% (active).

As for `COc1cc(-c2nc(SC(C)C)nc(Nc3cccc(C)c3)c2C#N)cc(OC)c1OC`, the growth in experiment [1] is 109%; in experiment [2] it was 99.5%; in experiment [3] it was 108%; in experiment [4], 99.2%; in experiment [5], 127%; in [6] it was 107%. Also, the growth is 101% in experiment [7], 107% in experiment [8], 98.9% in experiment [9] and 108% in experiment [10].
